# In PubChem BioAssay AID1963321 (National Center for Advancing Translational Sciences (NCATS), 2024):
# Records with an inconclusive call do not appear. Values without a mark were called inactive. Active and inactive are the calls of the source. The call rests on the fitted dose curve.
# Target: cAMP-dependent protein kinase catalytic subunit alpha (Homo sapiens) (UniProt P17612)
# Experiment: Protein Kinase A (PKA-HiBiT) enzymatic inhibition screen - Functional assay
# Settings: luminescence; series mostly up to 57.5 µM; activity change, negative = inhibition: at the top concentration
# In short: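 PKA-N-HiBiT enzyme (10 nM final) with 87.5 uM ATP preincubated 30 min at room temperature with compounds. Kemptide substrate then added for 3 h; residual ATP read by Kinase-Glo Plus luminescence, H-89 as positive control.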
Structure (SMILES),"activity change, negative = inhibition [%]",Potency
C#Cc1cccc(Nc2ncnc3cc4c(cc23)OCCOCCOCCO4)c1,8.9,
Cc1cc(Nc2ncc3cc(-c4c(Cl)cccc4Cl)c(=O)n(C)c3n2)ccc1F,9.03,
CCN1CCN(Cc2ccc(NC(=O)c3ccc(C)c(NC(=O)c4cncc(-c5cccs5)c4)c3)cc2C(F)(F)F)CC1,7.5,
CCOc1ccn(-c2ccc(F)cc2)c(=O)c1C(=O)Nc1ccc(Oc2ccnc(N)c2Cl)c(F)c1,,0.0153 µM (active)
Cc1cn(-c2cccc(NC(=O)c3ccc(C)c(Nc4nccc(-c5cccnc5)n4)c3)c2)cn1,9.04,
C=CC(=O)Nc1cc2c(Nc3ccc(F)c(Cl)c3)ncnc2cc1OCCCN1CCOCC1,9.13,
CCN1CCN(Cc2ccc(NC(=O)Nc3ccc(Oc4cc(NC)ncn4)cc3)cc2C(F)(F)F)CC1,-25.1,
CCN1C(=O)CNc2ncc(-c3ccc(-c4ncn[nH]4)nc3C)nc21,6.55,
Cc1cc(Nc2ncc3c(n2)N(C)C(=O)N(c2cc(NC(=O)c4cccc(C(F)(F)F)c4)ccc2C)C3)n(C)n1,7.73,
Cc1[nH]c2ccccc2c1C1=C(NCCc2ccc(F)cc2)C(=O)N(C)C1=O,9.02,
CCN(CC)CCOc1ccc(Nc2ncc3cc(-c4c(Cl)cccc4Cl)c(=O)n(C)c3n2)cc1,2.72,
Cc1ccc(C(=O)Nc2ccc(CN3CCN(C)CC3)c(C(F)(F)F)c2)cc1C#Cc1cnc2[nH]ncc2c1,6.29,
COc1cc2ncnc(Nc3ccc(F)c(Cl)c3)c2cc1OCCCN1CCOCC1,7.9,
Cc1cc(C)c(/C=C2\C(=O)Nc3ccccc32)[nH]1,8.87,
